Data as given in PubChem BioAssay (NCATS).
Inconclusive results are not listed. Entries that show only a call come without a potency. Calls of active or inactive are those of the source. The call rests on the fitted dose curve; in most records, active means well fitted curve in the direction sought with a large enough effect; inconclusive means small, poorly fitted or top-dose-only effect, or another doubt; inactive means no such curve, though single readings can be large; an effect the other way counts as inactive or inconclusive.

Key:
[1] = qHTS assay to identify small molecule inhibitors of chordoma cells - UCH-2 (AID 1259356); further: series mostly up to about 46 µM
[2] = P-glycoprotein substrates identified in KB-8-5-11 adenocarcinoma cell line, qHTS therapeutic library screen (AID 1346987); conditions: outcome: dose series up to 44.5 µM unless noted; further: series mostly up to about 44 µM; nearly all actives have a fitted effect of over 65% in size
Outline: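 P-gp-mediated resistance screen: KB-8-5-11 cells treated 72 h with compounds in dose-response. CellTiter-Glo viability.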

[3] = NS1 protein of Zika virus - qHTS assay to identify small molecule inhibitors in human HEK 293 cells (AID 1347053); further: series mostly up to about 46 µM; nearly all actives have a fitted effect of over 55% in size
Outline: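 HEK 293 cells, seeded 20 h at 37 C, were pretreated with compound 1 h, then infected with ZIKV MR766 (MOI = 0.5) for 24 h. NS1 was read by TR-FRET with two anti-NS1 antibodies, normalized to uninfected and infected wells.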

[4] = qHTS of pediatric cancer cell lines to identify multiple opportunities for drug repurposing: Primary screen for TC32 cells (AID 1347089); further: nearly all actives have a fitted effect of over 60% in size
Outline: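 Luminescent ATP read-out (CellTiter-Glo) of metabolically active TC32 cells after 48 h exposure. Concentration-response curves came from 11-point (MIPE, 0.78 nM–46 µM) or 8-point (NPC, 0.59 nM–46 µM) primary titrations; follow-up used 11 points.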

Cc1cccc(C)c1NC(=O)C1CCCCN1C (centres undefined)
Potency [1]: inactive
Potency [2]: inactive

C=CC1=C(C(=O)O)N2C(=O)[C@@H](NC(=O)/C(=N/OCC(=O)O)c3csc(N)n3)[C@H]2SC1 (stereo in doubt)
Potency [1]: inactive
Potency [2]: inactive

CC(=O)Nc1c(I)c(C(=O)N[C@H]2C(O)O[C@H](CO)[C@@H](O)[C@@H]2O)c(I)c(N(C)C(C)=O)c1I (some centres undefined)
Potency [1]: inactive
Potency [2]: inactive

O=C(OCc1ccccc1)c1ccc(O)cc1
Potency [1]: inactive
Potency [2]: inactive
outcome [3]: inactive
outcome [4]: inactive

O=C1CCC(=O)N1CO
Potency [1]: inactive
Potency [2]: inactive

CC(C)[C@@H]1CC[C@@H](C)C[C@H]1OC(=O)c1ccccc1O
Potency [1]: inactive
Potency [2]: inactive

C=C1CC[C@H](O)CC1=C/C=C1\CCC[C@]2(C)[C@@H]([C@H](C)CC[C@@H](O)C(C)(C)O)CC[C@@H]12
Potency [1]: inactive

CN1CCCC(CN2c3ccccc3Sc3ccccc32)C1 (centres undefined)
Potency [1]: inactive
Potency [2]: inactive

CCCCCCCCCCCCCCCCCC[N+](C)(C)CCC[Si](OC)(OC)OC
Potency [1]: inactive
Potency [2]: inactive

CN[C@@H]1[C@@H](O[C@H]2O[C@H](CO)[C@@H](N)[C@H](O)[C@H]2O)O[C@H]2C[C@@H](N)[C@@H](O[C@H]3[C@H](O)[C@@H](O)[C@H](N)C[C@@H]3N)O[C@@H]2[C@@H]1O
Potency [1]: inactive
Potency [2]: inactive

NC(=O)c1cc[n+](CC2=C(C(=O)O)N3C(=O)[C@@H](NC(=O)C(c4ccccc4)S(=O)(=O)[O-])[C@H]3SC2)cc1 (some centres undefined)
Potency [1]: inactive
Potency [2]: inactive

COc1ccc(-c2noc(CC(=O)O)c2-c2ccc(OC)cc2)cc1
Potency [1]: inactive
Potency [2]: inactive

COC(=O)C(CN)c1c[nH]c2ccc(OC)cc12 (centres undefined)
Potency [1]: inactive

O=C(O)CCC/C=C\C[C@@H]1[C@@H](/C=C/[C@@H](O)COc2cccc(Cl)c2)[C@H](O)C[C@@H]1O
Potency [1]: inactive
Potency [2]: inactive

O=P(O)(O)OP(=O)(O)O
Potency [1]: inactive
Potency [2]: inactive

CCCC(=O)Nc1c(I)cc(I)c(CC(CC)C(=O)O)c1I (centres undefined)
Potency [1]: inactive
Potency [2]: inactive

O=C1CC[C@@H](C(=O)N[C@H]2C[C@@H]2c2ccccc2)N1
Potency [2]: inactive

CC(C)(C)NCC(O)c1ccc(O)c(CO)n1 (centres undefined)
Potency [1]: inactive
